Measured values from PubChem BioAssay (NCATS).
Results filed as inconclusive are left out. A number with no mark means an inactive call. The source made the active and inactive calls. The call rests on the fitted dose curve; in most records, active means well fitted cell-killing curve with a large enough effect; inconclusive means small, poorly fitted or top-dose-only effect; inactive means flat fitted curve, though single readings scatter.

test: Quantitative highthroughput screen to assess conditional lethalithy of P12 Ichikawa cells grown in Human Plasma-Like Medium with dialyzed fetal bovine serum (HPLM+ds) (AID 1963879); settings: ATP luminescence, 48 h; Potency: viability; series mostly up to 45.8 µM; viability: at the top concentration; further: nearly all actives have a fitted effect of over 35% in size
Source text: Assay Provider: Jason Cantor Ph.D.
Department of Biochemistry
University of Wisconsin-Madison, Madison, WI, USA
Chemical screening studies have identified drug sensitivities across hundreds of cancer cell lines but most putative therapeutics fail to translate. Discovery and development of drug candidates in models that more accurately reflect nutrient levels in human blood is a major challenge. Here we performed high-throughput screens in conventional versus Human Plasma-Like Medium (HPLM) to identify compounds that were "missed" when screening using the artificial culture condition. Sets of conditional anticancer compounds spanned phases of clinical development and included non-oncology drugs were assessed. […] We also traced conditional phenotypes for several chemotherapeutics to availability of HPLM-specific metabolites and confirmed others for compounds whose reported targets are encoded by nonessential genes. Our findings establish generalizable strategies for exploiting conditional lethality in HPLM to reveal therapeutic candidates and mechanisms of action in cancer cells.
Described herein are the results of each viability screens against three cell lines: NOMO1 (an acute myeloid leukemia cell line); P12-Ichikawa (a T-cell acute lymphoblastic leukemia); and SEM (a B-cell ALL). Each assay was screened using 3 different cell culture media: homemade human plasma-Like medium with 10% dialyzed fetal bovine serum (HPLM+ds); RPMI1640 with 10% untreated FBS and 5mM glucose (RPMI+s); and RPMI1640 with 10% dialyzed fetal bovine serum and 5 mM glucose (RPMI+ds).
PROTOCOL TABLE (as described by Inglese J, Shamu CE and Guy RK. 2007)
SEQUENCE No. (e.g., 1, 2, 3, etc.); […] (e.g., Cells, Incubation, Reagent, etc.); VALUE and DESCRIPTION.
1; Cells; 5 uL; white, solid bottom 1536-well Greiner assay plate.
2; Compounds; 23 nL; Kalypsis pin tool (Wako USA) equipped with a 1536-well pin head to transfer to the assay plates.
3; Incubation; 48 hours; 37C incubation.
4; Reagent; 3 uL; CellTiter Glo (Promega).
5; Incubation; 5 min, room temperature
6; Detection; Luminescence, Viewlux PerkinElmer.
NOTES (numbers refer to Sequence numbers above)
1. Briefly, 5 ul of cell reagent was dispensed using a Multidrop Combi Dispenser. The NOMO1 and SEM cells were plated at 500 cells/well and the P12-Ichikawa line at 1000 cells/well.
2. After seeding the cells, 23 nL of MIPE 4.1 library compounds (in DMSO) were added to each plate using a Kalypsys 1536 Pintool dispenser. Bortezomib at final concentration of […] and DMSO were added to each plate as positive and negative controls respectively. For each screen, MIPE 4.1 compounds were added over an eleven-point concentration range […] in 3-fold dilutions.
3. Each plate was covered with a stainless steel gasketed lid to prevent evaporation and incubated for 48 hour at 37C, 95% relative humidity, and 5% CO2.
4-5. Three microliter CellTilter-GloTM luminescent substrate mix (Promega) reagent was added to the assay plate and incubated at room temperature for 5 min.
6. The luminescence signal was measured using a ViewLux (PerkinElmer) multiplate reader with a 2 second exposure time per plate. Data for each compound were normalized as percent viability such that measurements for DMSO and the empty well controls in each plate were defined as 100% and 0%, respectively.
Potency means the concentration at half of the fitted maximal effect.

| Structure (SMILES) | viability | Potency |
| --- | --- | --- |
| COc1ccc(-c2cc(=O)c3c(O)cc(O)cc3o2)cc1O | 107% |  |
| Cc1[nH]c(C=C2C(=O)Nc3ccc(S(=O)(=O)Cc4c(Cl)cccc4Cl)cc32)c(C)c1C(=O)N1CCC[C@H]1CN1CCCC1 | 83.3% |  |
| O=C(NC1CCNCC1)c1[nH]ncc1NC(=O)c1c(Cl)cccc1Cl |  | 1.66 µM (active) |
| O=C1CCC[C@@H]2[C@H]3CCC[N+]4([O-])CCC[C@@H](CN12)[C@@H]34 (stereo not given in full) | 100% |  |
| Cc1ccn(-c2ccc(-c3ncco3)cc2)c(=O)c1-c1ccc2nc(N)ncc2c1 | 83.4% |  |
| CN1CC(=O)NC1=NC(=O)Nc1cccc(Cl)c1 | 93.2% |  |
| NC(=O)c1cnccn1 | 107% |  |
| CN(C)CC(C)(C)CNc1nn2c(-c3ccccc3)nnc2cc1C1CCC1 |  | 10.5 µM (active) |
| COc1cc2ncn(-c3cc(OCc4ccccc4C(F)(F)F)c(C(N)=O)s3)c2cc1OC |  | 1.32 µM (active) |
| C[C@@H]1CN(c2c(F)c(N)c3c(=O)c(C(=O)O)cn(C4CC4)c3c2F)C[C@H](C)N1 | 86.4% [at 23.2 µM] |  |
| CNc1nc(Nc2ccc(C(=O)N3CCOCC3)cc2OC)ncc1Cl | 102% |  |
| CS(=O)(=O)c1ccc(-c2cnc(N)c(C(=O)Nc3ccccc3)n2)cc1 | 81.7% |  |
| C[C@@]1(C(=O)Nc2ccc(F)nc2)CCCN1c1nc(Nc2cc(C3CC3)[nH]n2)c2cccn2n1 |  | 2.96 µM (active) |
| COC(=O)c1ccc2c(C(=Nc3ccc(N(C)C(=O)CN4CCN(C)CC4)cc3)c3ccccc3)c(O)[nH]c2c1 | 104% |  |
| COc1ccccc1OCC(O)CN1CCN(CC(=O)Nc2c(C)cccc2C)CC1 (stereo not given) | 84.5% |  |
| Nc1nc(OCc2ccccc2)c2[nH]cnc2n1 | 96.5% |  |
| CC(C)(O)CNc1nc(Nc2ccnc(C(F)(F)F)c2)nc(-c2cccc(C(F)(F)F)n2)n1 |  | 2.95 µM (active) |
| Nc1nccc(-c2ccc3noc(-c4ccc(Cl)cc4)c3c2)n1 | 108% |  |
| CC(C)(C)[N+]([O-])=Cc1ccc(S(=O)(=O)O)cc1S(=O)(=O)O | 112% |  |
| C[C@@H](NCc1cc2ccccc2[nH]1)c1cccc2ccccc12 | 97.7% |  |

| Structure (SMILES) | viability | Potency |
| --- | --- | --- |
| CC(C)C1CCC(C(=O)N[C@H](Cc2ccccc2)C(=O)O)CC1 (stereo not given in full) | 100% |  |
| Cc1ncc([N+](=O)[O-])n1CCO | 100% |  |
| C=CC(=O)Nc1ccc2ncnc(Nc3ccc(OCc4cccc(F)c4)c(Cl)c3)c2c1 |  | 7.43 µM (active) |
| Cn1cnc2c(F)c(Nc3ccc(Br)cc3F)c(C(=O)NOCCO)cc21 | 82.5% |  |
| OC1CCC(Nc2ncc3nc(Nc4c(F)cc(F)cc4F)n([C@@H]4CCOC4)c3n2)CC1 (stereo not given in full) | 97.4% |  |
| CC(C)(C)c1cc(NC(=O)Nc2ccc(-c3cn4c(n3)sc3cc(OCCN5CCOCC5)ccc34)cc2)no1 | 98.9% |  |
| O=c1oc2c(O)c(O)cc3c(=O)oc4c(O)c(O)cc1c4c23 | 98.9% |  |
| C[C@H](NC(=O)Cc1cc(F)cc(F)c1)C(=O)N[C@H](C(=O)OC(C)(C)C)c1ccccc1 | 98.5% |  |
| N#CC(=C(N)Sc1ccccc1N)C(C#N)=C(N)Sc1ccccc1N | 87.3% |  |
| C[C@]1(c2nc3c(C(N)=O)cccc3[nH]2)CCCN1 | 85.2% |  |
| NC(=O)Cc1cccc(C(=O)c2ccccc2)c1N | 98.2% |  |
| C[C@@H]1CC=CC=CC=CC=C[C@@H](O[C@@H]2O[C@H](C)[C@@H](O)[C@H](N)[C@H]2O)C[C@@H]2O[C@](O)(C[C@@H](O)C[C@@H]3O[C@@H]3C=CC(=O)O1)C[C@H](O)[C@@H]2C(=O)O | 101% |  |
| C[C@H](NC(=O)c1sccc1OCc1ccc(Cl)cc1)c1ccccc1 | 99.2% |  |
| CN(C)c1nc(Cc2ccc(NC(=O)c3ccc(C(F)(F)F)cc3)cc2)nc(N(C)C)c1CC(=O)O | 93.8% |  |
| COc1cc(C(C)C)c(Oc2cnc(NC(CO)CO)nc2N)cc1I | 93.6% |  |
| N[C@H](CSC(c1ccccc1)(c1ccccc1)c1ccccc1)C(=O)O | 96.7% |  |
| CC(COc1ccccc1)N(CCCl)Cc1ccccc1 (stereo not given) |  | 2.35 µM (active) |
| CCOc1ccccc1N=Nc1c(C)[nH]n(-c2nc(-c3ccccc3)cs2)c1=O |  | 16.6 µM (active) |
| O=C(O)CCCc1c[nH]c2ccccc12 | 103% |  |
| CCn1cc(C(=O)O)c(=O)c2cc(F)c(N3CCNCC3)nc21 | 90% |  |
